# Test results as given in PubChem BioAssay (NCI).
# About 79,000 compounds went through this panel and 15% of them were active in at least one assay; those are over-represented in the sample as a whole. A number with no mark means an inactive call. Active and inactive are the calls of the source. Rule as the data show it: active = growth inhibition above about 70%; inactive = the rest.
# Legend:
# [1] = NCI Yeast Anticancer Drug Screen. Data for the rad50 strain (AID 155);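 also: 0% = growth of vehicle-only cultures of the same strain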; details: S. cerevisiae rad50 strain growth inhibition, stronger effect = higher value
# Procedure, shortened: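 Growth of the mutant yeast was measured after compound exposure and referenced to vehicle-treated cultures.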
# [2] = NCI Yeast Anticancer Drug Screen. Data for the mec2-1 strain (AID 157); details: S. cerevisiae mec2-1 strain, stronger effect = higher value
# Procedure, shortened: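 Mutant yeast (mec2-1) grown with compound; growth inhibition relative to vehicle control reported.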
# [3] = NCI Yeast Anticancer Drug Screen. Data for the sgs1 mgt1 strain (AID 161);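 also: 0% = growth of cultures given vehicle only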; details: S. cerevisiae sgs1 mgt1 strain, stronger effect = higher value
# Procedure, shortened: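 Yeast cells carrying a defined DNA-repair defect were exposed to test compounds. Growth inhibition was measured relative to vehicle-treated controls.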
# [4] = NCI Yeast Anticancer Drug Screen. Data for the cln2 rad14 strain (AID 165);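 also: 0% = growth equal to vehicle treated cultures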; details: S. cerevisiae cln2 rad14 strain, stronger effect = higher value
# Procedure, shortened: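 Readout is yeast growth inhibition versus vehicle-treated controls, using a strain with cln2 and rad14 alterations exposed to compound.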
# [5] = NCI Yeast Anticancer Drug Screen. Data for the bub3 strain (AID 167); details: S. cerevisiae bub3 mutant strain, stronger effect = higher value
# Procedure, shortened: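 Whole-cell yeast assay. The mutant strain was incubated with compounds, and growth inhibition was determined by comparison with vehicle-treated cells.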
# [6] = NCI Yeast Anticancer Drug Screen. Data for the mlh1 rad18 strain (AID 175); details: S. cerevisiae mlh1 rad18 strain growth inhibition, stronger effect = higher value
# Procedure, shortened: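 Genetically defined yeast (DNA repair-deficient) exposed to compounds; growth inhibition determined relative to vehicle.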
# [7] = at 5.0 µM (retest, dose inferred, filed as 0.5)
# [8] = at 50.0 µM (retest, dose inferred, filed as 5.0)
Structure (SMILES),"growth inhibition [1, 7]","growth inhibition [1, 8]",growth inhibition ([1]; at 50.0 µM),"growth inhibition [2, 7]","growth inhibition [2, 8]",growth inhibition ([2]; at 50.0 µM),"growth inhibition [3, 7]","growth inhibition [3, 8]",growth inhibition ([3]; at 50.0 µM),"growth inhibition [4, 7]","growth inhibition [4, 8]",growth inhibition ([4]; at 50.0 µM),"growth inhibition [5, 7]","growth inhibition [5, 8]",growth inhibition ([5]; at 50.0 µM),"growth inhibition [6, 7]","growth inhibition [6, 8]",growth inhibition ([6]; at 50.0 µM)
COc1cc2c(c3c[n+](C)c4c5cc6c(cc5ccc4c13)OCO6)OCO2,98% (active),98% (active),92.2% (active),99% (active),99% (active),94.8% (active),99% (active),98% (active),93.7% (active),98% (active),98% (active),92.2% (active),98% (active),97% (active),93.1% (active),99% (active),98% (active),92.8% (active)
CC(C)(C)[Si](OC(=O)N(CCCl)CCCl)(c1ccccc1)c1ccccc1,22%,82% (active),67.2%,10%,76% (active),20.8%,13%,82% (active),79.5% (active),19%,83% (active),68.4%,-2%,93% (active),68.6%,15%,85% (active),90.3% (active)
O=[N+]([O-])/C=C\C(Cl)(Cl)Cl,74% (active),99% (active),91.7% (active),72% (active),99% (active),92.7% (active),73% (active),99% (active),92.2% (active),82% (active),99% (active),91.5% (active),92% (active),99% (active),90.5% (active),74% (active),99% (active),91.3% (active)
O=[N+]([O-])c1ccc(C2C3CC4C(OOC42)C3I)cc1 (configuration not stated),0%,20%,23.5%,0%,9%,18.1%,-4%,12%,32.8%,-1%,-7%,-27.4%,28%,98% (active),97.2% (active),0%,27%,31.4%
O=C1N[C@H]2[C@H](O)[C@H](O)[C@@H](O)[C@H](O)[C@@H]2c2cc3c(c(O)c21)OCO3,12%,70% (active),69%,19%,70% (active),65.8%,17%,58%,67.2%,32%,66%,69%,19%,60%,68.7%,26%,84% (active),58.2%
Clc1ccc2c(c1)C(c1ccccc1Cl)=NCC(SCCN1CCOCC1)=N2,56%,94% (active),96.8% (active),29%,92% (active),93.6% (active),63%,98% (active),89.7% (active),45%,81% (active),82% (active),48%,93% (active),95.6% (active),52%,95% (active),91.5% (active)
CC(C)(C)OOC(=O)/C=C\C(=O)OOC(C)(C)C,1%,-1%,5.05%,-2%,-1%,-15.1%,0%,0%,8.55%,1%,-8%,75.3% (active),2%,0%,9.7%,1%,0%,-12.7%
O=[N+]([O-])c1ccc2c3c(cccc13)CC2,15%,86% (active),6.7%,3%,32%,9.15%,11%,84% (active),0.9%,-1%,48%,-4.15%,6%,54%,19.9%,25%,90% (active),18.4%
COc1ccccc1/C=C/[N+](=O)[O-],90% (active),98% (active),99.6% (active),65%,99% (active),99.7% (active),87% (active),99% (active),99.2% (active),62%,99% (active),99.3% (active),74% (active),98% (active),99.2% (active),96% (active),99% (active),99% (active)
CC(=O)OC1CCC2C3CCC4C(F)C(=O)C(F)(F)CC4(C)C3CCC12C (configuration not stated),2%,78% (active),49%,-12%,93% (active),5.6%,-2%,91% (active),63.5%,-3%,46%,63%,-1%,60%,8.95%,0%,90% (active),12.7%
O=C(c1ccccc1)c1c(CC(O)c2cccnc2)n(C(=O)c2ccccc2)c2ccccc12 (configuration not stated),6%,96% (active),91% (active),3%,96% (active),89.2% (active),13%,97% (active),90.7% (active),19%,96% (active),56.5%,-5%,97% (active),87.9% (active),2%,94% (active),91% (active)
CC(=O)OCC12CCC(C)=CC1OC1C(O)C(OC(C)=O)C2(C)C12CO2 (configuration not stated),99% (active),99% (active),92.7% (active),98% (active),100% (active),94.5% (active),98% (active),99% (active),93.7% (active),99% (active),99% (active),92.8% (active),97% (active),99% (active),92.8% (active),99% (active),99% (active),92.5% (active)
COC1CC(OC2C(C)OC(OC3C(C)OC(OC4CCC5(C)C(=CCC6(O)C5CC(OC(=O)c5ccc(O)cc5)C5(C)C(O)(C(C)=O)CCC65O)C4)CC3OC)CC2OC)OC(C)C1O (configuration not stated) (tested in a mixture with another compound),1%,68%,45.9%,8%,82% (active),39.1%,1%,89% (active),68.7%,-7%,49%,48.6%,6%,74% (active),60.5%,-3%,83% (active),55.1%
CCN(CC)CC(=O)c1cc2ccccc2c2ccccc12,36%,97% (active),99.3% (active),14%,93% (active),92.2% (active),47%,97% (active),99.4% (active),2%,82% (active),31.1%,11%,98% (active),99.1% (active),36%,98% (active),99% (active)
CCC[CH2][Pb]([CH2]CCC)([CH2]CCC)[n]1ccnc1,99% (active),99% (active),90.2% (active),99% (active),99% (active),92.7% (active),98% (active),98% (active),93.7% (active),97% (active),99% (active),91.6% (active),99% (active),93% (active),92.2% (active),99% (active),99% (active),91% (active)
[Cl-].[Cl-].[Cl-].[O-]c1cccc2cccnc12.[O-]c1cccc2cccnc12.[O]=[Mo],96% (active),96% (active),87.5% (active),73% (active),73% (active),91.4% (active),72% (active),72% (active),89.2% (active),96% (active),96% (active),88.6% (active),64%,64%,90.4% (active),72% (active),72% (active),87.7% (active)
CC[C@@H]1C(=O)OC[C@@H]1Cc1cncn1C,-3%,-8%,-4.1%,18%,-4%,-35.8%,7%,-18%,-20.9%,-27%,-90%,26%,-11%,-4%,-19.1%,-7%,-1%,-9.2%
CCC1(O)C(=O)OCc2c1cc1n(c2=O)Cc2cc3cc(C)ccc3nc2-1 (configuration not stated),94% (active),83% (active),82.2% (active),36%,64%,83.9% (active),31%,-19%,47.1%,17%,-4%,18.9%,-1%,-25%,18.8%,36%,61%,64.7%
COc1ccc([As+](c2ccccc2)(c2ccccc2)c2ccccc2)cc1,82% (active),98% (active),99.1% (active),88% (active),99% (active),98.8% (active),93% (active),99% (active),98.7% (active),77% (active),98% (active),99% (active),95% (active),99% (active),99% (active),91% (active),98% (active),99% (active)
